Experimental findings from PubChem BioAssay AID2549 (National Center for Advancing Translational Sciences (NCATS), 2010) are described below.

SMILES strings stand for the structures. Out of some 240,000 compounds screened, about 1,300 (0.54%) were called active. Another 1% or so got no clear call; they are omitted. The sample holds actives, similar compounds and a random draw of the others, so the mix is not that of the screen. Unmarked numbers belong to inactive results. The call rests on the fitted dose curve; in most records, active means well fitted inhibition curve with a large enough effect; inconclusive means small, poorly fitted or top-dose-only effect; inactive means flat fitted curve, though single readings scatter.
Potency means the concentration at half of the fitted maximal effect.

Chain of ATP-dependent DNA helicase Q1 (Homo sapiens) (P46063 whole entry, looked up): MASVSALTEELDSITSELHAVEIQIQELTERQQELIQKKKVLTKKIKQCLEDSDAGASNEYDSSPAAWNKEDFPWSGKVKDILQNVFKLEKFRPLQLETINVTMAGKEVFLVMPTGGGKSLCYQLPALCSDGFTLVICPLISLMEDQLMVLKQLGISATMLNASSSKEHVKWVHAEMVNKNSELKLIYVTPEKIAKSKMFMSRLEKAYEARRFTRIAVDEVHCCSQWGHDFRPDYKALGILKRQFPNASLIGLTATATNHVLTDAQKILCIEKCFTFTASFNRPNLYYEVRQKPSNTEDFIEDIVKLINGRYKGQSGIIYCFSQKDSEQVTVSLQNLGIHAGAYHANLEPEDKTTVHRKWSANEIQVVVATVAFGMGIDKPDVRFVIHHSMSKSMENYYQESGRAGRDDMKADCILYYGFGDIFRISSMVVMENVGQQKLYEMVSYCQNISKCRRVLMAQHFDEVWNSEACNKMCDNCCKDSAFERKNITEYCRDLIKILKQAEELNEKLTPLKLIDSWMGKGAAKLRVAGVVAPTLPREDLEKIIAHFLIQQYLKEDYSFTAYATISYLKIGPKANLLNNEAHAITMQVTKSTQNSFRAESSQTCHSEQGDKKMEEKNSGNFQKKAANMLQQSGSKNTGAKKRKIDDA

This assay has as its target ATP-dependent DNA helicase Q1 (Homo sapiens) (UniProt P46063). Kind of assay: qHTS Assay for Inhibitors of RecQ-Like Dna Helicase 1 (RECQ1). Further: nearly all actives have a fitted effect of over 30% in size.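 On activity, negative = inhibition: plate controls were vehicle for no effect and no enzyme for full effect.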 To be noted: RECQ1 DNA unwinding, red fluorescence kinetic read; series mostly up to 57.3 µM; activity, negative = inhibition: at the top concentration. A digest of the protocol: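 RECQ1T1 50 nM; forked duplex (20 bp + 30-nt ss tails) 200 nM, ATP 2 mM final; pH 8.0, 2 mM MgCl2, 2.5 ug/ml poly(dI-dC); 15 min compound preincubation; discontinuous kinetic read over 2 h at RT.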
Turning to `CC(C)C(=O)Nc1c(O)c2ccccc2[nH]c1=O`, the “activity, negative = inhibition” value was -12.4%.

On to `CN(c1ccccc1)c1ccc(/C=c2\s/c(=C(/C#N)C(=O)C(C)(C)C)n(Cc3ccco3)c2=O)cc1`, for which the Potency is 17.8 µM (active).

For the compound `NC(=O)C1=C[C@@H](c2csc3ccccc23)C[C@@H](OCc2ccc(CO)cc2)O1`, the “activity, negative = inhibition” value is -0.57%.

With `Cc1nc2ccc(C(=O)N3CCN(c4ccccc4)CC3)cc2s1`, the “activity, negative = inhibition” value was 0.371%.

Turning to `C=CCNC(=S)NNC(=O)c1cc(Cl)ccc1OC`, the outcome was inactive.

With `CCN=C1SC(CC(=O)Nc2ccc(C)cc2)C(=O)N1CC` (configuration not stated), the “activity, negative = inhibition” value was -10.1%.

With `CC(C)=CCN1CCC2(CCc3ccccc32)CC1`, the “activity, negative = inhibition” value is -1.26%.

On to `CCOC(=O)Cn1c(=O)sc2cccc(Cl)c21`, for which the compound was called inactive.

As to `CC(=O)OCC1OC(C#Cc2ccccc2Cl)C=CC1OC(C)=O` (configuration not stated), the outcome is “inactive [at 11.5 µM]”.

Consider `COc1cc(OC)c2c(c1C(CCN1CCCCC1)c1ccc(N(C)C)cc1)OC(=O)CC2c1ccc(N(C)C)cc1` (configuration not stated), for which the “activity, negative = inhibition” value is -1.54%.

Turning to `CNc1nnc(-c2ccco2)s1`, the Potency entry was “inactive”.

On to `O=C(NCc1ccccc1)C1=C[C@@H](C2CCCCC2)C[C@@H](OCc2ccc(CO)cc2)O1`, for which the Potency was 15.8 µM (active).

Turning to `CCOC(=O)C1=NOC(Cn2cc(C(C)=O)c(=O)[nH]c2=O)C1` (configuration not stated), the “activity, negative = inhibition” value is -3.54%.

As to `O=C(NCC1CC1)C1(C(F)(F)F)C/C(=C\CCO)CCCO1` (configuration not stated), the “activity, negative = inhibition” value was -0.775%.

Consider `CCOC(=O)C1=C(C)N=C2c3ccccc3C(=O)C2C1c1ccc(Br)cc1` (configuration not stated), for which the “activity, negative = inhibition” value is -6.22%.

Regarding `COc1ccc(OCC(=O)Nc2nnc(-c3ccco3)s2)cc1`, the Potency is 31.6 µM (active).

For the compound `O=C(NNC(=O)c1cc2c(s1)CCCC2)c1ccccc1`, the “activity, negative = inhibition” value is 1.32%.

As for `NC(N)=N/N=C/c1ccc(Cl)c([N+](=O)[O-])c1`, the “activity, negative = inhibition” value is -12.1%.

`O=[N+]([O-])c1cc(S(=O)(=O)Nc2cccc(Cl)c2)ccc1N=Nc1c(O)[nH]c2ccccc12`: the call was inactive.

Take `COc1ccc(-c2ccc(OC)c(C3C4C=CCC(C)C4C(=O)N3Cc3ccccc3)c2)cc1C` (configuration not stated): the “activity, negative = inhibition” value was -11%.

As for `CN(C(=O)COC(=O)c1cc(-c2ccco2)nc2ccccc12)C1CCS(=O)(=O)C1` (configuration not stated), the Potency was 14.1 µM (active).

In the case of `Cc1cccc(N=C2NC(=O)/C(=C/c3cn(C)c4ccccc34)S2)c1`, the “activity, negative = inhibition” value was -12.2%.

Take `COc1ccc(CNC(=O)C(Cc2ccccc2)n2cccc2)cc1` (configuration not stated): the “activity, negative = inhibition” value is -2.84%.

On to `CCCOc1ccc(NC(=O)CC2C(=O)N(C)C(=S)N2Cc2ccc3c(c2)OCO3)cc1` (configuration not stated), for which the “activity, negative = inhibition” value was -17.1%.

In the case of `Cc1noc(C)c1-c1ccc2ncnc(NC(C)c3ccco3)c2c1` (configuration not stated), the “activity, negative = inhibition” value is 2.54%.

With `O=C(O)c1ccc(/C=C2/SC(=S)N(c3cccc(C(F)(F)F)c3)C2=O)cc1`, the “activity, negative = inhibition” value is 8.17%.

For the compound `COc1ccc(Cl)cc1C(=O)NNC(=S)NC(=O)/C=C/c1ccco1`, the Potency is 31.6 µM (active).

Consider `Cc1cs/c(=N\N=C\c2ccc(O)cc2)n1Cc1ccco1`, for which the “activity, negative = inhibition” value was -8.6%.

As for `CC1CCCC(NC(=O)COC(=O)[C@@H]2CC(O)CN2S(=O)(=O)c2ccc3c(c2)OCCO3)C1C` (some centres not stated), the “activity, negative = inhibition” value is -3.5%.

As to `COc1ccc(C2CC(O)(c3ccccc3)Oc3cc(C)cc(C)c32)cc1` (configuration not stated), the “activity, negative = inhibition” value is -17%.

As to `C/C(=N\NC(=S)NCc1ccccc1)c1ccc(Cl)cc1`, the Potency was 31.6 µM (active).

In the case of `COCCNC(=O)Nc1ccc2nc(-c3ccco3)c(-c3ccco3)nc2c1`, the Potency is 8.91 µM (active).

For `O=C1C[C@@H](c2ccc3ccccc3c2)N1S(=O)(=O)c1ccccc1[N+](=O)[O-]`, the “activity, negative = inhibition” value was -3.07%.

As to `O=C(O)c1ccc(/C=N/NC(=S)NCc2ccccc2)cc1`, the “activity, negative = inhibition” value was -5.09%.

For `CCOC(=O)C1=NO[C@@]2(C=C(Br)C(=O)[C@H]3O[C@H]32)C1`, the Potency was 28.2 µM (active).

Turning to `Nc1nc(SCc2ccccc2Cl)n[nH]1`, the “activity, negative = inhibition” value is -13.7%.

`CC(=O)c1ccc(S(=O)(=O)N2CCN(C(=O)/C=C/c3ccc4ccccc4n3)CC2)cc1`: the Potency was 25.1 µM (active).

On to `COC(=O)c1ccc(S(=O)(=O)N2CCC(c3nc4ccccc4o3)CC2)cc1`, for which the compound was classed as inactive.

Take `Cc1ccccc1-c1nnc(SCC(=O)NCc2ccc3c(c2)OCO3)n1C`: the “activity, negative = inhibition” value was -1.82%.

Regarding `COc1cc(C(F)(F)F)c(C(=O)N(C)c2ccc(Cl)cc2)cn1`, the “activity, negative = inhibition” value is -4.86%.

As to `O=C(CSc1ncn[nH]1)NCc1ccc2c(c1)OCO2`, the “activity, negative = inhibition” value was -11.6%.

`O=C(Nc1nnc(SCc2ccccc2)s1)c1ccco1`: the “activity, negative = inhibition” value was 7.11%.

Take `CCS(=O)(=O)C1=NSC2=NC(=O)/C(=C\c3cc(C)n(-c4cccc(OC)c4)c3C)C(=N)N21`: the “activity, negative = inhibition” value is 3.29%.

`C=CCOC(=O)C(=C)C`: the “activity, negative = inhibition” value is -0.151%.

Regarding `CCOC(OCC)OCC`, the “activity, negative = inhibition” value was -9.69%.

With `Cn1c2ccccc2c(=O)c2c(O)cccc21`, the “activity, negative = inhibition” value is -0.553%.

Turning to `O=[N+]([O-])c1cccc(Nc2c3ccccc3nc3ccccc23)c1`, the compound was called inactive.

As for `CC(O)[C@@H](N)C(=O)O` (some centres not stated), the “activity, negative = inhibition” value was -2.11%.

Regarding `CC(=O)Nc1ccc(/C=N/NC(=O)c2cccs2)cc1`, the compound was called inactive.

In the case of `Cc1noc(C)c1-c1ccc2ncnc(NCc3ccc4[nH]ccc4c3)c2c1`, the result was inactive.

Regarding `Cc1ccc(-c2nc(SCC(=O)Nc3ccccc3OC(F)F)c3c(C)c(C(=O)O)sc3n2)cc1`, the Potency was 25.1 µM (active).

As for `Cc1cc(Cl)ccc1NNC(=O)c1snnc1C`, the “activity, negative = inhibition” value was -2.2%.
